Here are results for ten compounds from PubChem BioAssay (NCATS).

Assay [1] can be described thus: Quantitative High-Throughput drug screen in 47 multiple myeloma cell lines against the NCATS MIPE library collection: OPM2_DSMZ cell viability assay (AID 1919872). Also: nearly all actives have a fitted effect of over 30% in size. The gist of the method: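 Luminescent ATP measurement with CellTiter-Glo gives viability, scaled between DMSO-only wells (100%) and media-only wells (0%). Cells, 500 per well, faced library compounds for 48 hours at 37C.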

The nature of assay [2]: qHTS for identification of novel therapeutic agents for treatment of microphthalmiaassociated transcription factor (MiT) renal cell carcinoma (RCC) (AID 1963991). Particulars: CellTiter-Glo, 48 h, stronger effect = lower value. Summed up:
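Three TFE3-fusion RCC cell lines (UOK109, UOK124, UOK145), 500 cells/well, were exposed to the 1912-compound MIPE 4.0 library for 48 hours at 37 C. Viability was read by CellTiter-Glo luminescence, normalised to DMSO (100%) and empty wells (0%), with 11-concentration curve fits.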
Background: Quantitative high-throughput screening tests each substance at several concentrations.

Assay [3] is described as follows: qHTS profiling for inhibitors of Plasmodium falciparum proliferation (AID 504749). Also: nearly all actives have a fitted effect of over 60% in size. Also: potency is read from the fitted curve at half-maximal effect.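 As to activity, negative = inhibition: 0% = DMSO vehicle and full inhibition = artemisinin control.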 Particulars: P. falciparum in erythrocytes, SYBR Green DNA, 72 h. Summed up: (§1)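 SYBR Green fluorescence of parasite DNA, read after lysis and overnight dark incubation, measured growth over 72 h in erythrocyte culture at 0.3% parasitemia and 2.5% hematocrit. Data normalised to DMSO and 0.29 uM artemisinin, with plate-drift correction.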

Assay [4] deals with 3D7. Described as above. Particulars: P. falciparum in erythrocytes, SYBR Green DNA, 72 h; series mostly up to 28.7 µM. Summed up:
as §1

Assay [5] deals with 7G8. The description is as above. The note with it: P. falciparum in erythrocytes, SYBR Green DNA, 72 h; series mostly up to 28.7 µM. The gist of the method:
as §1

The test system of assay [6] is AA1029. The assay is described as above. Particulars: P. falciparum in erythrocytes, SYBR Green DNA, 72 h; series mostly up to 28.7 µM. Summed up: as §1
Assay [7] is described as follows: Quantitative High-Throughput drug screen in 47 multiple myeloma cell lines against the NCATS MIPE library collection: KMS28BM_JCRB cell viability assay (AID 1919874). Also: nearly all actives have a fitted effect of over 35% in size. Also: potency is read from the fitted curve at half-maximal effect. Summed up:
(§2)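 ATP-based CellTiter-Glo luminescence after 48 h drug exposure (37 °C, 5% CO2) of 500 myeloma cells per well. DMSO-only wells set 100% viability, media-only wells 0%; MIPE 4.0 library added by pin tool.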

A short description of assay [8]: qHTS drug screen for cell cycle checkpoint inhibitors in PARPi-resistant BRCA-mutant ovarian cancer cell lines. (AID 1963452; calls by dose curve). Particulars: PEO1/OlaR viability, CellTiter-Glo luminescence, 96 h, stronger effect = lower value. The gist of the method:
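PEO1, PEO4 and PEO1/OlaR ovarian cancer cells, 600 per well, exposed 96 h at 37C to a dilution series. Viability read by CellTiter-Glo luminescence, normalized to DMSO and empty wells; activity summarized as Z-AUC.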

Assay [9] can be described thus: Quantitative High-Throughput drug screen in 47 multiple myeloma cell lines against the NCATS MIPE library collection: KMS11_JCRBsus cell viability assay (AID 1919873). Also: nearly all actives have a fitted effect of over 50% in size. The gist of the method:
as §2

The mark [10] stands for this setting: TFE3-RCC UOK109 viability, measured here: UOK109 Z-AUC.
The mark [11] stands for this setting: TFE3-RCC viability, measured here: UOK124 Z-AUC.
Setting [12] is: TFE3-RCC viability, measured here: UOK145 Z-AUC.
Setting [13] is: at 28.7 µM (top of the series), parasite line A.
[14] abbreviates: at 28.7 µM (top of the series), parasite line B.
[15] abbreviates: measured here: PEO1 parental Z-AUC.
The mark [16] stands for this setting: at 12.8 µM (top of the series), parasite line A.
The mark [17] stands for this setting: at 12.8 µM (top of the series), parasite line B.

Results filed as inconclusive are left out. Activity calls are given as the source filed them. Unless noted, calls follow the shape of the dose curve; as a rule, active = well fitted curve in the direction sought with a large enough effect; inconclusive = small, poorly fitted or top-dose-only effect, or another doubt; inactive = no such curve, though single readings can be large; an effect the other way counts as inactive or inconclusive.

In the case of `NC(=O)N1c2ccccc2CC(=O)c2ccccc21`, the Potency entry in assay [1], in assay [4], in assay [5] and in assay [6] was “inactive” in each case. Moreover, the results for the z-score in assay [2] (setting [10]), in [2] (setting [11]) and in [2] (setting [12]) were 0.211, 0.361 and -0.025, respectively. The activity, negative = inhibition in assay [3] (setting [13]) was -5.05% (inactive); in assay [3] (setting [14]) it was -8.83% (inactive).
For `Cc1cccc(N(C)C(=S)Oc2ccc3ccccc3c2)c1`, the Potency result in assay [1], in assay [7], in assay [4], in assay [5] and in [6] was “inactive” in each case. For the same compound, the Z-AUC in [8] was 0.688 (inactive); in assay [8] (setting [15]), 0.339; in assay [8] (measured here: PEO4 Z-AUC) it was 0.795. Besides, the activity, negative = inhibition is -2.31% (inactive) in assay [3] (setting [16]) and 0.272% (inactive) in assay [3] (setting [17]).
For `CCC(=O)O[C@]1(C(=O)CCl)[C@@H](C)C[C@H]2[C@@H]3CCC4=CC(=O)C=C[C@]4(C)[C@@]3(F)[C@@H](O)C[C@@]21C`, the Potency entry in assay [1] and in [7] was “inactive” throughout. Also, the Z-AUC is -0.206 (inactive) in assay [8], 0.492 in assay [8] (setting [15]) and -0.658 in assay [8] (measured here: PEO4 Z-AUC).
`Nc1nc(N)nc(-c2cc(Cl)ccc2Cl)n1`: the Potency entry in [1], in assay [4], in [5] and in [6] was “inactive” throughout. Further, the figures for the Z-AUC in [8], in assay [8] (setting [15]) and in assay [8] (measured here: PEO4 Z-AUC) were 0.87 (inactive), 0.667 and 0.862, respectively. For the same compound, the results for the z-score in [2] (setting [10]), in assay [2] (setting [11]) and in [2] (setting [12]) were 0.0738, 0.434 and 0.276, respectively. Besides, the activity, negative = inhibition in assay [3] (setting [13]) was -9.21% (inactive); in assay [3] (setting [14]) it was -1.76% (inactive).
Turning to `CC(C)Cn1cnc2c(N)nc3ccccc3c21`, the Potency entry in assay [1], in assay [4] and in assay [6] was “inactive” throughout. For the same compound, in assay [7], the Potency was 14.8 µM (active). The Z-AUC in [8] was -0.974 (inactive); in assay [8] (setting [15]), -0.536; in assay [8] (measured here: PEO4 Z-AUC), -1.36. Further, the activity, negative = inhibition in assay [3] (setting [14]) is -10.9% (inactive).
Turning to `CCn1cc(C(=O)O)c(=O)c2cc(F)c(N3CCNCC3)nc21`, the Potency entry in assay [1] and in assay [4] was “inactive” throughout. For the same compound, the values for the z-score in assay [2] (setting [10]), in [2] (setting [11]) and in assay [2] (setting [12]) were 0.63, -0.25 and 0.63, respectively. Besides, the values for the activity, negative = inhibition in [3] (setting [16]) and in assay [3] (setting [17]) were -33.7% (inactive) and -38.9% (inactive), respectively.
With `CC[C@H](NC(C)C)[C@H](O)c1ccc(O)c2[nH]c(=O)ccc12`, the Potency result in assay [1], in [4], in assay [5] and in assay [6] was “inactive” in each case. Also, the Z-AUC is -0.979 (inactive) in assay [8], 0.0863 in [8] (setting [15]) and 0.0233 in [8] (measured here: PEO4 Z-AUC). Also, the z-score in assay [2] (setting [10]) amounted to 0.709; in [2] (setting [11]) it was 0.735; in assay [2] (setting [12]), 1.42. Also, the activity, negative = inhibition in [3] (setting [13]) was 3.5% (inactive); in [3] (setting [14]), 5.44% (inactive).
As for `CCN(CC)CC#CCOC(=O)C(O)(c1ccccc1)C1CCCCC1` (stereo unspecified), the Potency entry in assay [1] is “inactive”. The z-score worked out at 0.714 in [2] (setting [10]), 0.353 in assay [2] (setting [11]) and 0.607 in [2] (setting [12]).
In the case of `Cc1noc(NS(=O)(=O)c2ccc(N)cc2)c1C`, the Potency result in assay [1], in [9], in [4], in [5] and in assay [6] was “inactive” in each case. Further, the activity, negative = inhibition was 13.7% (inactive) in [3] (setting [13]) and 4.61% (inactive) in [3] (setting [14]).
For the compound `CCOC(=O)c1ccc(C#Cc2ccc3c(c2)C(C)(C)CCS3)nc1`, the Potency entry in [1], in [7], in [4] and in assay [6] was “inactive” in each case. The Z-AUC was 1.4 (inactive) in [8], 1.62 in assay [8] (setting [15]) and 1.15 in [8] (measured here: PEO4 Z-AUC). In addition, the z-score in assay [2] (setting [10]) worked out at 0.0377; in assay [2] (setting [11]), 0.696; in assay [2] (setting [12]), 0.0993. Also, the activity, negative = inhibition in [3] (setting [14]) is -14.4% (inactive). Also, in assay [5], the Potency is 12.6 µM (active).
